Assay [1] in a line: qHTS assay to identify small molecule agonists of H2AX - cell viability counter screen (AID 1224847; calls by dose curve; note: nearly all actives have a fitted effect of over 30% in size; note: potency is the fitted concentration of half-maximal effect). To be noted: CHO-K1 viability, CellTiter-Glo luminescence, 3 h; series mostly up to 70.9 µM. In a few lines: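 After overnight plating of 1000 CHO-K1 cells per well, a 15-concentration compound series was applied for 3 hr at 37C. Luminescence from CellTiter-Glo, read following 30 min at room temperature, reflected cell viability.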

A short description of assay [2]: qHTS assay to identify small molecule antagonists of the estrogen related receptor (ERR) signaling pathway from Tox21 library (AID 1224848). Note: potency is the fitted concentration of half-maximal effect; nearly all actives have a fitted effect of over 50% in size. The settings on record: ERR reporter cell line, luciferase antagonist mode, 18 h; series mostly up to 92.4 µM. An outline of the steps:
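Antagonist-mode screen of the Tox21 10K library in an NTP-provided ERR reporter cell line; 18 h compound exposure at 37 C, luminescence measured with ONE-Glo.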
In general terms: Quantitative high-throughput screening tests each substance at several concentrations.

Assay [3] in a line: qHTS assay to identify small molecule agonists of the estrogen related receptor (ERR) signaling pathway from Tox21 library (AID 1224849; calls by dose curve; note: % is set by controls: 0 for no effect and ±100 for the full control effect; nearly all actives have a fitted effect of over 15% in size). To be noted: ERR reporter cell line, ONE-Glo luciferase, 18 h; at 92.4 µM (top of the series) unless noted. In a few lines: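 Agonist signal is luciferase luminescence from an ERR reporter cell line treated 18 h at 37 C with DMSO-dissolved compounds, read 30 min after ONE-Glo addition at room temperature.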

The nature of assay [4]: qHTS RealTime-Glo MT Cell Viability Assay in HepG2 cells - 24 hour (AID 1224867). Note: nearly all actives have a fitted effect of over 50% in size. Note: potency is the fitted concentration of half-maximal effect. The settings on record: RealTime-Glo luminescence; series mostly up to 76.8 µM. An outline of the steps:
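Tox21 10K library screened in qHTS format on HepG2 cells carrying RealTime-Glo reagents. Compounds were added after a 5 h preincubation, and the luminescent signal from continuous culture was measured repeatedly during 40 h treatment.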

A short description of assay [5]: qHTS RealTime-Glo MT Cell Viability Assay in HEK293 cells - 32 hour (AID 1224868). Note: nearly all actives have a fitted effect of over 50% in size. Note: potency is the fitted concentration of half-maximal effect. To be noted: RealTime-Glo luminescence; series mostly up to 76.8 µM. An outline of the steps: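 Luminescence generated by NanoLuc from substrate produced by living HEK293 cells served as the viability signal. Each value reflects the reading at its stated time point during continuous 40 h compound exposure at 37 C.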

Assay [6] in a line: A CellTox Green Cytotoxicity Assay to monitor cytotoxicity in HEK293 cells - 0 hour (AID 1224869). For Cytotoxicity: % is set by controls: 0 for no effect and ±100 for the full control effect. Note: nearly all actives have a fitted effect of over 50% in size. Note: potency is the fitted concentration of half-maximal effect. To be noted: CellTox Green fluorescence; series mostly up to 76.8 µM. In a few lines: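 Cytotoxicity was tracked continuously in HEK293 cells by a DNA-binding dye excluded from viable cells. Compounds were transferred in DMSO 5 h after seeding; fluorescence was recorded at intervals up to 40 h.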

A short description of assay [7]: qHTS RealTime-Glo MT Cell Viability Assay in HepG2 cells - 40 hour (AID 1224870). Note: nearly all actives have a fitted effect of over 50% in size. Note: potency is the fitted concentration of half-maximal effect. To be noted: RealTime-Glo luminescence; series mostly up to 76.8 µM. An outline of the steps: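 Real-time viability: cells seeded at 600 per well together with NanoLuc and cell-permeant prosubstrate, compounds added after 5 h incubation. Luminescence tracked at 0, 8, 16, 24, 32 and 40 h of exposure.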

Assay [8] is described as follows: qHTS assay to identify small molecule agonists of the hypoxia (HIF-1) signaling pathway (AID 1224846; active = well fitted activation curve with a large enough effect in the signal ratio in the repeat runs, not every such curve was filed as active; the % refers to the signal ratio; note: % is set by controls: 0 for no effect and ±100 for the full control effect). To be noted: HRE-bla ME-180 cells, beta-lactamase ratio, 17 h; series mostly up to 76.8 µM. In a few lines:
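Steps: seed ME-180 HRE-bla cells (2,000/well, 0.5% dialyzed FBS); incubate 5 hrs at 37C; pin-transfer compounds or DMSO; incubate 17 hrs; add LiveBLAzer B/G substrate CCF4-AM; measure reporter activation by FRET.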

Values without a mark were called inactive. Inconclusive results are not listed. Calls of active or inactive are those of the source. Unless noted, calls come from the whole dose curve; as a rule, active = well fitted curve in the direction sought with a large enough effect in the repeat runs; inconclusive = weak or mixed curves; inactive = no such curve, though single readings can be large; an effect the other way counts as inactive or inconclusive.

Regarding `CCCCCCCCCCn1cc[n+](CCCCCCCCCC)c1C`, the Potency in assay [1] was 10.1 µM (active); in assay [2], 2.17 µM (active); in assay [4] it was 19.5 µM (active); in assay [5] it was 1.38 µM (active); in assay [7], 19.5 µM (active). Besides, the activity change, positive = activation in assay [3] was -74.4%. Moreover, the Potency entry in assay [6] was “inactive”.
Turning to `NNc1nc(-c2ccccc2)cs1`, in assay [3], the activity change, positive = activation is -30.7%. The Potency entry in assay [4], in assay [6] and in assay [7] was “inactive” each time.
In the case of `CC[C@@]1(O)C(=O)OCc2c1cc1n(c2=O)Cc2c-1nc1ccccc1c2/C=N/OC(C)(C)C`, the Potency in assay [2] was 0.0596 µM (active); in assay [5], 0.0239 µM (active). Further, the activity change, positive = activation in assay [3] is -54.3% [at 42.5 µM]. The Potency entry in assay [6] was “inactive”.
On to `O=C(OCC1CO1)C1CCCCC1C(=O)OCC1CO1` (centres undefined), for which the Potency result in assay [1], in assay [4], in assay [6] and in assay [7] was “inactive” throughout.
Take `O=c1cccccc1O`: the Potency result in assay [1], in assay [4], in assay [6] and in assay [7] was “inactive” each time.
With `O=C(O)c1cc(O)c2c(c1)C(=O)c1cccc(O)c1C2=O`, the Potency entry in assay [1], in assay [4], in assay [5], in assay [6] and in assay [7] was “inactive” in each case.
With `CCC(Cl)C(Cl)C(Cl)CC(Cl)C(Cl)C(C)Cl` (centres undefined), the Potency result in assay [8], in assay [4], in assay [5], in assay [6] and in assay [7] was “inactive” throughout.
For `CC(C)(C)CC(C)(C)c1ccc(O)c(Cc2ccc(Cl)cc2Cl)c1`, the Potency was 15.6 µM (active) in assay [1] and 21.3 µM (active) in assay [5]. Further, the Potency entry in assay [6] is “inactive”.
Take `O=[N+]([O-])c1cc([N+](=O)[O-])c2ccc(S(=O)(=O)O)cc2c1O`: the Potency result in assay [1], in assay [4], in assay [5], in assay [6] and in assay [7] was “inactive” each time.
On to `Cc1cc(C2CCCCC2)n(O)c(=O)c1`, for which the Potency entry in assay [1], in assay [4] and in assay [6] was “inactive” in each case. Besides, the Potency in assay [5] is 1.69 µM (active).
Turning to `OCCN(CCO)c1nc(N2CCCCC2)c2nc(N(CCO)CCO)nc(N3CCCCC3)c2n1`, the Potency entry in assay [1] and in assay [7] was “inactive” each time. Further, the Potency in assay [2] is 13.3 µM (active); in assay [5], 26.8 µM (active); in assay [6], 21.3 µM (active). Besides, in assay [3], the activity change, positive = activation is -56% [at 42.5 µM].
As for `Fc1ccc(C(c2ccc(F)cc2)N2CCN(C/C=C/c3ccccc3)CC2)cc1`, the Potency was 23.7 µM (active) in assay [2] and 21.3 µM (active) in assay [5]. Moreover, the Potency result in assay [6] was “inactive”.
Turning to `NNc1nc(-c2ccc([N+](=O)[O-])cc2)cs1`, the results for the Potency in assay [1], in assay [2] and in assay [5] were 22.5 µM (active), 27.3 µM (active) and 24.5 µM (active), respectively. Moreover, in assay [3], the activity change, positive = activation is -52.6%. For the same compound, in assay [6], the Potency result was “inactive”.
As for `CCCCN(CCCC)c1ccc(C(=O)c2ccccc2C(=O)O)c(O)c1`, the Potency in assay [2] is 55 µM (active). The activity change, positive = activation in assay [3] is -39.4%. For the same compound, the Potency result in assay [5], in assay [6] and in assay [7] was “inactive” each time.

For the origin of these results see PubChem BioAssay (Tox21).
